Test results from PubChem BioAssay.
The source made the active and inactive calls.

Columns and labels:
[1] = optical density shifts of acrAB sulA E. coli – strain DRC41, OD650, 48 h, E. coli filamentation inducer project, primary screen (AID 1152); conditions: higher = more signal, called active from +8 up or from −8 down;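 further: E. coli MC1000 strain DRC41 lacking acrAB efflux pump and sulA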
[2] = probe aLefty1 binding on compound microarray – biochemical, small-molecule microarray, 635/667 nm fluorescence, primary screen (AID 1153); conditions: higher = more signal;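 further: score merges spot fluorescence with signal-to-noise ratio from the scanned slide images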
[3] = plasmodial surface anion channel blockers, osmotic lysis – cell-based, P. falciparum Indochina, OD700, 1 h, primary screen (AID 1154); conditions: P. falciparum Indochina infected RBC osmotic lysis, higher = more signal, called active from +8 up or from −8 down
[4] = plasmodial surface anion channel blockers, osmotic lysis – cell-based, P. falciparum Indochina, OD700, 2 h, primary screen (AID 1155);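 further: lysis reports solute entry through the parasite surface anion channel PSAC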; conditions: P. falciparum Indochina infected erythrocytes, higher = more signal, called active from +8 up or from −8 down
[5] = changes in parasitized red cell lysis, either direction – P. falciparum Indochina, OD700, 3 h, PSAC antagonist project, primary screen (AID 1156); conditions: P. falciparum-infected erythrocytes, osmotic lysis, higher = more signal, called active from +8 up or from −8 down
[6] = plasmodial surface anion channel blockers, osmotic lysis – cell-based, P. falciparum Indochina, OD700, 18 h, primary screen (AID 1157); conditions: P. falciparum Indochina infected erythrocytes, osmotic lysis OD700, 18 h; higher = more signal, called active from +8 up or from −8 down
[7] = S6 kinase pathway phospho-S6 level changes – cell-based, A549, cytoblot, luminescence, serum-stimulated, primary screen (AID 1158); conditions: 5 h, higher = more signal;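 further: serum-stimulated A549 lung adenocarcinoma cells; signal is phosphorylated S6 detected by cytoblot immunostaining with HRP secondary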
[8] = target: NADPH oxidase 2 (Homo sapiens) (UniProt P04839); assay: compounds shifting NOX2 Amplex Red fluorescence – cell-based, HEK293-NOX2, PMA-stimulated, NOX inhibitor project, primary screen (AID 1159); conditions: 45 min, higher = more signal, called active from +8 up or from −8 down; further: test concentration not given here
Chain of NADPH oxidase 2 (Homo sapiens) (P04839 whole entry, looked up): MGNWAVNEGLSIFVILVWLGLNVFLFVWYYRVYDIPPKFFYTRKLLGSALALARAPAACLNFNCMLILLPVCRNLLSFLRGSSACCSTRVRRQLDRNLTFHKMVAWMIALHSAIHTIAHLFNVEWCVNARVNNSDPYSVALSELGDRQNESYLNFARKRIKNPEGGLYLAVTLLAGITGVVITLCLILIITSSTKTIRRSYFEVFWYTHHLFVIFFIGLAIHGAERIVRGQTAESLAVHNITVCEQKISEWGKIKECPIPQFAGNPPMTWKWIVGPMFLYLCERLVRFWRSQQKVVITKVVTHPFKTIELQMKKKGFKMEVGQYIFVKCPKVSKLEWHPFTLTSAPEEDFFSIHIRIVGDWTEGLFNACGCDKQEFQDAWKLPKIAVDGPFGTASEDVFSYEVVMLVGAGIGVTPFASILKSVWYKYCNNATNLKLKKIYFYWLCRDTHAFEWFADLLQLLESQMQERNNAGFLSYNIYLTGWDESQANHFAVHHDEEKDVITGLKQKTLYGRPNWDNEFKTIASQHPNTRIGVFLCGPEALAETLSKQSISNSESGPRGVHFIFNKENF

[9] = target: NADPH oxidase 4 (Homo sapiens) (UniProt Q9NPH5); assay: compounds shifting NOX4 Amplex Red fluorescence – cell-based, HEK293-NOX4, tetracycline-induced, NOX inhibitor project, primary screen (AID 1160); conditions: HEK293-NOX4, Amplex Red H2O2 fluorescence, 45 min; higher = more signal, called active from +8 up or from −8 down
Chain of NADPH oxidase 4 (Homo sapiens) (Q9NPH5 whole entry, looked up): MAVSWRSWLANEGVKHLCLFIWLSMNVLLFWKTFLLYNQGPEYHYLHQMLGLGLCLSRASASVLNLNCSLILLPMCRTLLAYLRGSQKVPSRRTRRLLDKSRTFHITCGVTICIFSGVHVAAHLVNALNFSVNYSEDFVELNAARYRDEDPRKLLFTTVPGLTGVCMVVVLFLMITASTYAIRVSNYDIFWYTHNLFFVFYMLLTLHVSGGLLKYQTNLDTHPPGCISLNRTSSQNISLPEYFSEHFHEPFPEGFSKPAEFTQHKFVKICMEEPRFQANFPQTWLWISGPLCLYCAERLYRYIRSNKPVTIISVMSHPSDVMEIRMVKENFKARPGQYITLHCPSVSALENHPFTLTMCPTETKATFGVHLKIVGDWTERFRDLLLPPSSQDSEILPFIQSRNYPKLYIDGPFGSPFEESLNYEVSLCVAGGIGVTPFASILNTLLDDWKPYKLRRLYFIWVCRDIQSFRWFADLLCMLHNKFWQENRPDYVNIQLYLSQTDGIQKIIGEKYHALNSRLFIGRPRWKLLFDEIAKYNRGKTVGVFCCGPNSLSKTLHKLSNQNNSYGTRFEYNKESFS

[10] = target: NADPH oxidase 5 (Homo sapiens) (UniProt Q96PH1); assay: compounds shifting NOX5 Amplex Red fluorescence – cell-based, HEK293-NOX5, NOX inhibitor project, primary screen (AID 1161); conditions: HEK293-NOX5, ionomycin, 45 min, higher = more signal
Chain of NADPH oxidase 5 (Homo sapiens) (Q96PH1 whole entry, looked up): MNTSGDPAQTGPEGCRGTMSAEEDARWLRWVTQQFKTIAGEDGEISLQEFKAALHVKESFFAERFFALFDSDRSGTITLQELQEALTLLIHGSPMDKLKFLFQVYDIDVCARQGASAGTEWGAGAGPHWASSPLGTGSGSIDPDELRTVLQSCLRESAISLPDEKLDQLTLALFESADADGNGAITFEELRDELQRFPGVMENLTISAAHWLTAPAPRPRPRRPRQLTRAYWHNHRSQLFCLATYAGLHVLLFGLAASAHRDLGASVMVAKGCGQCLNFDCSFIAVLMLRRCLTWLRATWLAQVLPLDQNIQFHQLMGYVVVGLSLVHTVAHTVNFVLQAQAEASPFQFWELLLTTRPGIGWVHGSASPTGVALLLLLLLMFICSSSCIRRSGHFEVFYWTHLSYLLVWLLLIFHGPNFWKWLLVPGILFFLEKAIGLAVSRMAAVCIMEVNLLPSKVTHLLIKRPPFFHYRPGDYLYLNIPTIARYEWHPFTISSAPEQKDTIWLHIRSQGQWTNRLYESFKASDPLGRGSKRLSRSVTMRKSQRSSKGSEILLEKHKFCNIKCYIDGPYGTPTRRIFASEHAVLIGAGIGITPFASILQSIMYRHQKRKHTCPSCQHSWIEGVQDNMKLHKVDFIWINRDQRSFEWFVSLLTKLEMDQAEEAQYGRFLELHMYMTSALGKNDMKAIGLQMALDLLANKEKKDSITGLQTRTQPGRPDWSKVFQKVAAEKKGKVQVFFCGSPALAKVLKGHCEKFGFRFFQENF

Row | Compound | z-score [1] | composite z-score [2] | z-score [3] | z-score [4] | z-score [5] | z-score [6] | z-score [7] | z-score [8] | z-score [9] | z-score [10]
1 | C=CCOC(=O)[C@H]1[C@@H]2C(=O)O[C@@H](c3ccccc3)[C@@H](c3ccccc3)N2[C@@H](c2ccc(OCCOC(=O)[C@H]3C[C@H]4C(=O)N[C@@H](CC(C)C)C(=O)N4[C@H]3c3cccc(OCCO)c3)cc2)[C@]12C(=O)Nc1ccc(I)cc12 | -0.811 (inactive) | -0.33 | 2.5 (inactive) | 1.3 (inactive) | 0.844 (inactive) | 0.963 (inactive) | 0.547 | 1.35 (inactive) | 1.6 (inactive) | 1.14
2 | O=C1O[C@@H](c2ccccc2)[C@@H](c2ccccc2)N2[C@@H](c3ccccc3OCCO)[C@]3(C(=O)Nc4ccc(C#CCCO)cc43)[C@@H](C(=O)N3CCCCCCC3)[C@H]12 | -0.723 (inactive) | 3.18 | 1.01 (inactive) | 0.83 (inactive) | 0.352 (inactive) | 0.49 (inactive) | -0.544 | 1.02 (inactive) | 0.486 (inactive) | 1.69
3 | O=C1N(Cc2ccccc2)c2ccccc2[C@@H]2OC(c3ccc(OCCCO)cc3)=N[C@]12Cc1ccccc1 | 0.65 (inactive) | -0.0896 | 29.4 (active) | 26.1 (active) | 4.66 (inactive) | 2.38 (inactive) | 0.724 | -1.08 (inactive) | -0.653 (inactive) | -2.11
4 | C=CCC(OC(C)=O)[C@@H]1[C@@H](N(Cc2ccc(-c3cccc(C(F)(F)F)c3)o2)C(=O)c2ccc(-c3ccccc3)cc2)c2cc(OCCCO)ccc2N1C(=O)c1ccc2ccccc2n1 (stereo not given in full) | -0.662 (inactive) | -0.0501 | 0.394 (inactive) | -0.262 (inactive) | 0.0785 (inactive) | 0.188 (inactive) | 1.02 | -1.73 (inactive) | -1.3 (inactive) | -0.764
5 | COc1cc2c(cc1O)C(C)N(Cc1ccc([N+](=O)[O-])o1)CC2 (stereo not given) | -0.984 (inactive) | 0.245 | 18.3 (active) | 2.09 (inactive) | 0.831 (inactive) | 0.424 (inactive) | -0.31 | -4.17 (inactive) | -2.17 (inactive) | -3.28
6 | O=C1C2C=CC(C(O)c3ccccc3)N(Nc3ccccc3F)C2C(=O)N1c1ccccc1 (stereo not given) | 0.0394 (inactive) | 0.002 | 7.12 (inactive) | 1.21 (inactive) | 0.368 (inactive) | 0.632 (inactive) | 0.113 | -2.07 (inactive) | -3.6 (inactive) | -2.26
7 | O=C1C[C@@](C(=O)NCCN2CCOCC2)(c2ccc([N+](=O)[O-])cc2)[C@@H](c2ccc(CO)cc2I)N1C1CCCCC1 | 0.82 (inactive) | 0.0688 | 15.3 (active) | 1.59 (inactive) | 2.94 (inactive) | -0.168 (inactive) | 0.452 | 2.1 (inactive) | -1.09 (inactive) | -1.5
8 | C=CCNC(=O)[C@H]1[C@@H]2C(=O)O[C@@H](c3ccccc3)[C@@H](c3ccccc3)N2[C@@H](c2ccc(O)cc2)[C@]12C(=O)Nc1ccc(C#CC3(O)CCCCCC3)cc12 | -1.14 (inactive) | 0.898 | 1.79 (inactive) | 0.749 (inactive) | 0.514 (inactive) | 0.319 (inactive) | 0.356 | 1.71 (inactive) | 0.772 (inactive) | 1.06
9 | C=C(/C(=C/C[C@H](OC(C)=O)c1ccccc1OCCO)c1cc(C(=O)OC)ccc1OC)C(C)C | 0.483 (inactive) | -0.157 | 5.75 (inactive) | 0.195 (inactive) | 1.85 (inactive) | -1.19 (inactive) | 1.09 | 0.137 (inactive) | 0.264 (inactive) | -2.12
10 | CC(C)OC(=O)C=C1C[C@@H](c2ccc(C(F)(F)F)cc2)O[C@@H](c2ccc(C(F)(F)F)cc2)O1 | 0.609 (inactive) | -0.0954 | 2.79 (inactive) | -0.301 (inactive) | -0.101 (inactive) | -1.05 (inactive) | 0.569 | 0.283 (inactive) | -0.175 (inactive) | -0.0582
11 | O=C(NCc1ccccc1)[C@@H]1c2ccccc2C(=O)N(Cc2ccccc2C(F)(F)F)[C@H]1c1ccc(CO)cc1 | 0.546 (inactive) | -0.0731 | 3.68 (inactive) | 0.75 (inactive) | 1.53 (inactive) | 0.207 (inactive) | 0.0835 | -1.13 (inactive) | 0.914 (inactive) | -0.366
12 | COCCOC(=O)N1C(=O)[C@@]2(c3cc(C#CCC(C(=O)OC)C(=O)OC)ccc31)[C@H](C(=O)N1CCc3cc(OC)c(OC)cc3C1)[C@H]1C(=O)O[C@H](c3ccccc3)[C@H](c3ccccc3)N1[C@@H]2c1ccc(OCCO)cc1 | -0.763 (inactive) | 0.54 | 9.36 (active) | 2.73 (inactive) | 0.57 (inactive) | 1.67 (inactive) | -0.37 | 1.98 (inactive) | 1.19 (inactive) | 1.42
13 | CC(C)C(=C=CC[C@H](O)c1ccc(OCCO)cc1)C[C@H](O)c1ccccn1 | 0.839 (inactive) | -0.191 | 11.3 (active) | 2.04 (inactive) | 1.11 (inactive) | 0.945 (inactive) | 0.439 | 1.66 (inactive) | 0.926 (inactive) | -1.03
14 | CN(C)C(=O)[C@@]1(CCS(=O)(=O)c2ccccc2)N=C(c2ccc(OCCCO)cc2)O[C@H]1c1ccccc1 | -0.1 (inactive) | 0.142 | 28.3 (active) | 24.3 (active) | 0.873 (inactive) | 1.48 (inactive) | -0.789 | 0.441 (inactive) | 0.114 (inactive) | -0.948
15 | Cc1cc(C)c(C(O)C2C=CC3C(=O)NC(=O)C3N2Nc2ccc(Cl)cc2Cl)c(C)c1 (stereo not given) | -2.38 (inactive) | 0.479 | 3.38 (inactive) | 1.18 (inactive) | -1.55 (inactive) | 0.876 (inactive) | -0.919 | 0.614 (inactive) | -4.94 (inactive) | -1.3
16 | O=C(NCC(F)(F)F)[C@@H]1c2ccccc2C(=O)N(Cc2ccc(OC(F)(F)F)cc2)[C@H]1c1ccc(CO)cc1 | 0.484 (inactive) | -0.252 | 0.926 (inactive) | -0.137 (inactive) | 1.44 (inactive) | 0.376 (inactive) | -0.323 | -0.759 (inactive) | -0.889 (inactive) | -0.263
17 | CC1CC/C=C\[C@H]2OC34C=CCN(c5ccc(Cl)cc5)C(=O)[C@H]3N(CCCCCO)C(=O)[C@]4(C)C2C(=O)O1 (stereo not given in full) | -0.351 (inactive) | -0.101 | -0.585 (inactive) | 0.231 (inactive) | -0.175 (inactive) | 0.0119 (inactive) | -0.157 | 0.57 (inactive) | -0.261 (inactive) | 1.05
18 | CN(C)CCCNC(=O)[C@@]1(C)c2ccccc2C(=O)N(Cc2ccccc2)[C@H]1c1ccc(CO)cc1 | -0.074 (inactive) | -0.146 | 2.17 (inactive) | 0.426 (inactive) | 1.32 (inactive) | 0.377 (inactive) | -0.142 | 0.42 (inactive) | -1.25 (inactive) | 0.6
19 | C=CCOC(=O)[C@H]1[C@@H]2C(=O)O[C@@H](c3ccccc3)[C@@H](c3ccccc3)N2[C@@H](c2ccc(OCCOC(=O)[C@H]3C[C@H]4C(=O)N[C@@H](CCCCNC(C)=O)C(=O)N4[C@H]3c3ccc(O)cc3)cc2)[C@]12C(=O)Nc1ccccc12 | 3.24 (inactive) | 0.026 | 1.59 (inactive) | 0.512 (inactive) | -0.821 (inactive) | -0.927 (inactive) | 1.4 | 1.89 (inactive) | 1.44 (inactive) | 1.04
20 | O=C1O[C@@H](c2ccccc2)[C@@H](c2ccccc2)N2[C@@H](c3ccc(O)cc3)[C@]3(C(=O)Nc4ccc(C#CC5(O)CCCCCC5)cc43)[C@@H](C(=O)NC[C@H](O)c3ccccc3)[C@H]12 | -0.557 (inactive) | 0.315 | 0.996 (inactive) | 0.707 (inactive) | 1.08 (inactive) | 0.973 (inactive) | 0.173 | 1.14 (inactive) | 0.441 (inactive) | 0.0466
21 | C=C(/C(=C/C[C@@H](OC(C)=O)c1cccc(OCCO)c1)c1cc(C(=O)OC)ccc1OC)C(C)C | 0.546 (inactive) | 0.0962 | 9.43 (active) | 1.6 (inactive) | 2.19 (inactive) | 0.75 (inactive) | 0.547 | -2.08 (inactive) | -1.07 (inactive) | -2.17
22 | CCOC(=O)C[C@H]1[C@H](OC(=O)c2cc3ccccc3oc2=O)[C@@H](NC(=O)Cc2ccc(OC)cc2)c2cc(OCCCO)ccc2N1C(=O)c1ccc2ccccc2n1 | 0.96 (inactive) | -0.0046 | 9.52 (active) | 0.85 (inactive) | 0.785 (inactive) | 0.305 (inactive) | 0.336 | 1.71 (inactive) | 1.34 (inactive) | 1.53
